Assay outcomes as filed in PubChem.
tim10-1 inh: growth inhibitors of tim10-1 mutant yeast, primary screen, luminescence, uHTS; inhibition, % at 20 µM; S. cerevisiae tim10-1 ts strain growth, BacTiter-Glo, 24 h; 2.2% of 330,000 active;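 active = inhibition of at least 40%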;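 note: mutant grown at 25 °C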
NALP3 yeast inh: NALP3 inflammasome inhibitors in reconstituted yeast, primary screen, luminescence, uHTS. Yeast reconstituted NLRP3/ASC/caspase-1, beta-gal luminescence, 24 h. inhibition, % at 10 µM. 0.39% of 330,000 active. AID 2825, 2010;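 active = inhibition of 50% or more; inactive = inhibition below 50%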
PfHsp90 set2: growth inhibition of PfHsp90-expressing yeast, primary screen, antimalarial PfHsp90 inhibitor project, S. cerevisiae, BacTiter-Glo luminescence, single point, set 2 | BacTiter-Glo ATP, 48 h; yeast lacking PDR1 and PDR3 efflux regulators | inhibition, % at 9.4 µM | 0.32% of 310,000 active;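 active = every replicate shows inhibition above about 80%, whatever the replicate mean, limit read from the data; inconclusive = mean inhibition reaches the set limit but some replicate falls short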
tim23-1 inh: growth inhibitors of tim23-1 mutant yeast, primary screen, luminescence, uHTS | inhibition, % at 20 µM | 1.3% of 330,000 active | AID 463212, 2010 | S. cerevisiae tim23-1 growth, BacTiter-Glo luminescence, 24 h;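 active = growth inhibition of the mutant yeast at or above 50%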;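 note: temperature-sensitive mutant grown at 25 °C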
TIM10 inh: growth inhibitors of isogenic TIM10 control yeast, primary screen, counter-screen for tim10-1 yeast inhibitor project, luminescence, uHTS. S. cerevisiae TIM10 strain growth, BacTiter-Glo luminescence, 24 h. inhibition, % at 10 µM. 1.4% of 330,000 active;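 active = inhibition of 40% or more at the single tested concentration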;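 note: wild-type TIM10 isogenic control strain grown at permissive 25 °C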
tim10-1 confirm: growth inhibitors of tim10-1 mutant yeast, confirmation, single concentration, luminescence, S. cerevisiae | inhibition, % at 20 µM | S. cerevisiae tim10-1 ts strain growth, BacTiter-Glo, 24 h | 56% of 7,400 active | shares compounds with tim10-1 inh | AID 463213, 2010;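 active = inhibition of yeast growth at or above a set limit in either of two repeat tests at 20 µM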;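 note: tim10-1 mutant grown at permissive 25 °C to find synthetic lethal compounds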
TIM10 conf: growth inhibitors of wild-type TIM10 yeast, confirmation, counter-screen for tim10-1 synthetic lethality project, single concentration, luminescence, S. cerevisiae. shares compounds with TIM10 inh. S. cerevisiae tim10 strain growth, BacTiter-Glo luminescence, 24 h. inhibition, % at 10 µM. 63% of 4,600 active. AID 463215, 2010;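 active = inhibition of yeast growth at or above a set limit in either of two replicates at 10 µM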; note: this counterscreen used the strain with wild-type TIM10
Of the large screens only hits and unclear results are named; the others gave an inactive call (follow-up assays come after a bar, where shown). Sampled rows, rich in hits. Any-hit rate of the full collection: about 3.7%.

O=C(C1CC1)N1CCc2[nH]c3ccccc3c2C1	none (no result: PfHsp90 set2)
CCCNC(=S)N1CCN(c2nc(-c3ccc(C)cc3)cs2)CC1	none
Clc1cccc(CN2CCc3c([nH]c4ccccc34)C2)c1Cl	tim10-1 inh 72, TIM10 inh 60 | tim10-1 confirm 66 | TIM10 conf 66
COc1ccc(C(=O)O/N=C(\N)c2ccc(Cl)cc2)cc1	tim10-1 inh 44 | tim10-1 confirm 46
C/C(=N\NC(=O)c1ccccc1)c1ccccc1F	none (no result: PfHsp90 set2)
C=CCSc1nc2c(c(=O)n(C)c(=O)n2C)n1CC	none
O=C(Cc1ccc(Br)cc1)Nc1cccc(-c2cn3c(n2)SCC3)c1	none
CC1CCCN(c2nc3c(c(=O)[nH]c(=O)n3C)n2CCCc2ccccc2)C1 (stereo unspecified)	none
O=c1oc2ccc(Br)cc2cc1-c1nc2ccccc2o1	none
CCOc1cc(C2C(C(=O)c3ccccc3)=C(C(=O)OC)Nc3nnnn32)ccc1O (stereo unspecified)	none
CC1CCN(C(=O)/C(=C/c2ccccc2Cl)c2ccccc2)CC1	tim10-1 inh 41, TIM10 inh 41 | tim10-1 confirm inactive | TIM10 conf inactive
CCOc1ccc(CCNC(=O)CN2C(=O)COc3ccc(S(=O)(=O)N4CCOCC4)cc32)cc1	none
Cc1ccc2nc(NC(=S)NC(=O)c3ccco3)sc2c1	none (no result: tim10-1 inh, NALP3 yeast inh, tim23-1 inh, TIM10 inh)
CC(=O)SC1CC(=O)N(c2ccc(C(C)(C)C)cc2)C1=O (stereo unspecified)	tim10-1 inh 55 | tim10-1 confirm 53
COc1ccc(C(=O)Nc2cccc(-c3cnc4ccccc4n3)c2)cc1	none
O=C(c1ccoc1)N1CCC2(CC1)Oc1ccc(Cl)cc1C(=O)C21CC(c2ccc(Cl)cc2)=NO1 (stereo unspecified)	tim10-1 inh 54 | tim10-1 confirm 41
CCOc1cc(C(=O)O/N=C(\N)c2ccc([N+](=O)[O-])cc2)cc(OCC)c1OCC	tim10-1 inh 60.6, TIM10 inh 45.8 | tim10-1 confirm 48.5 | TIM10 conf 42.0
O=c1c2ccccc2nc(/C=C/c2ccc([N+](=O)[O-])cc2)n1CCCO	none
Cc1noc(C)c1C(=O)Nc1nc(C23CC4CC(CC(C4)C2)C3)cs1	tim10-1 inh 52, TIM10 inh 48 | tim10-1 confirm 38 | TIM10 conf 39
COC(=O)C1CCN(C(=O)c2sc3nc(-c4ccccc4)cn3c2C)CC1	tim10-1 inh 48.2, TIM10 inh 43.5 (no result: PfHsp90 set2) | tim10-1 confirm 38.3 | TIM10 conf inactive
COc1cc(C(=O)O/N=C(\N)c2cccc([N+](=O)[O-])c2)cc(OC)c1OC	none
COC(=O)Nc1ccc(S(=O)(=O)N2CCC(Cc3ccccc3)CC2)cc1	tim10-1 inh 45, TIM10 inh 45 | tim10-1 confirm 40 | TIM10 conf inactive
CN1CCc2c(C#N)c(N3CCCCC3)nc(NCc3ccccc3)c2C1	tim10-1 inh 48, TIM10 inh 43 (no result: PfHsp90 set2) | tim10-1 confirm 32 | TIM10 conf inactive
Cc1ccc(-n2c(-c3cccc(C)c3)n[nH]c2=S)cc1	tim10-1 inh 43, TIM10 inh 46 | tim10-1 confirm inactive | TIM10 conf inactive
COc1ccc(-c2cn[nH]c2-c2ccc(OCc3ccc([N+](=O)[O-])cc3)cc2O)cc1	tim10-1 inh 46.9, TIM10 inh 41.7 | tim10-1 confirm inactive | TIM10 conf inactive
CC(=C/c1ccccc1)/C=N/N1CCN(Cc2ccc(C)cc2)CC1	none
CCc1cc(-c2n[nH]c(=S)n2Cc2ccccc2)cs1	tim10-1 inh 42.0, TIM10 inh 44.4 | tim10-1 confirm inactive | TIM10 conf 41.3
Cc1ccc(C(=O)ON=C2CCN(c3ccc([N+](=O)[O-])cc3)CC2)cc1	tim10-1 inh 52.5, TIM10 inh 60.6 | tim10-1 confirm 48.8 | TIM10 conf 62.8
O=C1C(=Cc2cccs2)C(=O)c2ccccc21	none
FC(F)(F)c1cccc(NC(=S)Nc2cccc(NC(=S)Nc3cccc(C(F)(F)F)c3)n2)c1	tim10-1 inh 52.6, TIM10 inh 48.1 | tim10-1 confirm 33.2 | TIM10 conf 32.1
N=c1sc2ccccc2n1-c1ccccc1	none
C=CCc1ccc(O)c(-c2cc(CC=C)ccc2O)c1	tim10-1 inh 43.0 | tim10-1 confirm 44.5
COC(=O)C1CCN(C(=O)c2ccc3nc(-c4cccc(OC)c4)oc3c2)CC1	tim10-1 inh 42 | tim10-1 confirm inactive
O=C(CC(=O)c1ccccc1O)c1cccc(F)c1	none
COc1ccc(/C=C/C(=O)c2ccc3c(c2)OCCO3)cc1[N+](=O)[O-]	tim10-1 inh 43, TIM10 inh 44 | tim10-1 confirm inactive | TIM10 conf 40
CCN1CCN(C(=O)c2ccc(-c3nc4ccccc4s3)s2)CC1	none
Cc1ccc(C(=O)NCC(=O)OC(C)C(=O)Nc2ccc(N(C)C)cc2)s1 (stereo unspecified)	none
CC/C(=C(\c1ccc(O)cc1)c1ccc(OCCN(C)C)cc1)c1ccccc1	none
C/C(=N\NC(=S)NCC(C)(C)C)c1cc(F)cc(F)c1O	tim10-1 inh 42, TIM10 inh 44 | tim10-1 confirm 41 | TIM10 conf 60
COc1cc2c(cc1OC)CN(C(=O)c1cc(S(=O)(=O)N3CCOCC3)ccc1C)CC2	none (no result: PfHsp90 set2)
Cc1nc2cc(-c3sccc3-n3cccc3)nn2c(C)c1C	tim10-1 inh 46 | tim10-1 confirm 34
CCc1ccc2oc(C(=O)N3CCN(c4ccccc4OC)CC3)cc(=O)c2c1	tim10-1 inh 48.3 | tim10-1 confirm inactive
Cc1ccc(/C(N)=N/OC(=O)c2ccc3c(c2)OCO3)cc1	tim10-1 inh 55.8, TIM10 inh 63.1 | tim10-1 confirm 51.5 | TIM10 conf inactive
O=S(=O)(NCCSc1ccccc1)c1ccc2c(c1)OCCO2	tim10-1 inh 40.8 | tim10-1 confirm inactive
CC(=O)Nc1nc2c(s1)CCc1ccccc1-2	none
Cc1ccc(CNS(=O)(=O)c2ccccc2[N+](=O)[O-])cc1	none
Oc1cc(NCc2cccnc2)ccc1-c1nc2ccccc2o1	tim10-1 inh 46.8, TIM10 inh 55.4 (no result: PfHsp90 set2) | tim10-1 confirm inactive | TIM10 conf 39.0
